The campaign covered roughly 300,000 compounds. About 37,000 (12%) were called active. The list comes from a sample in which actives are over-represented; it also holds similar structures and randomly drawn compounds. A number with no mark means an inactive call. Cut-off read from the data, not from the text of the source: active = max response mostly above about 13% (no sharp cut-off); inactive = mostly below about 14%.
Experiment: Cycloheximide Counterscreen for Small Molecule Inhibitors of Shiga Toxin; note: read at 38.3 µM for the half of the compounds with a filed dose; 0% is about no effect
Details: cell reporter, cycloheximide protein synthesis inhibition counterscreen; stronger effect = higher value

| SMILES | max response |
| --- | --- |
| O=c1[nH]c(CCl)nc2cc(-c3ccc(Cl)cc3)sc12 | 3.01% |
| COC(=O)c1ccc(S(=O)(=O)N2CCc3ccccc3C2)cc1 | -0.876% |
| Cc1ccc(OCC(=O)N2CCN(C(=O)c3cccnc3)CC2)cc1 | -5.2% |
| Cc1cc(NC(=O)c2cc(-c3cccs3)on2)nn1Cc1ccc(Cl)cc1 | 9.8% |
| CCOc1cc(C)c(S(=O)(=O)NCc2ccccn2)cc1C | -2.56% |
| CCOc1ccccc1NC(=O)Cc1cccs1 | -3.39% |
| O=C(/C=C/c1ccco1)NC(=S)N1CCCCC1 | 25.7% (active) |
| COc1ccc2oc(C(=O)NCc3ccco3)c(C)c2c1 | 31.4% (active) |
| Cc1nc(C)c(C(=O)Nc2cccc(C)c2C)o1 | -2.15% |
| O=C(CCN1C(=O)c2ccccc2C1=O)NCCCn1ccnc1 | 4.07% |
| NC1=NC(=O)C(Cc2cccc(Cl)c2)S1 (stereo unspecified) | 13% |
| Cc1cccc(N(C(=O)Cn2nnc(-c3ccc(C)o3)n2)C(C(=O)NC2CCCC2)c2ccncc2)c1 (stereo unspecified) | 1.36% |
| CCCCSc1nnc(-c2ccc(NC(=O)CC)cc2)n1C | -3.61% |
| CC(C)c1ccc(S(=O)(=O)NC2CCCC2)cc1 | -3.21% |
| CCOc1ccc(C(=O)CCN2CCOCC2)cc1 | 9.26% |
| O=C(N/N=C/c1ccccc1O)C1CCCC1 | 28% (active) |
| Cc1nnc(NC(=O)/C=C/c2ccco2)s1 | 25.7% (active) |
| O=C(Nc1ccc2nccnc2c1)c1ccco1 | 36.2% (active) |
| COc1cc(CN2CCCN(C)CC2)c([N+](=O)[O-])cc1OC | -2.2% |
| CC(Cc1cccs1)NC(=O)c1cccc(Cl)c1 (stereo unspecified) | 54.9% (active) |
| COc1cc(C(C(=O)NC2CCCC2)N(Cc2ccccc2)C(=O)c2snc(C(N)=O)c2N)ccc1O (stereo unspecified) | -3.72% |
| CCCc1nc2scc(-c3ccc(C)cc3)c2c(=O)n1N | 25.8% |
| CC1(C)c2[nH]c3ccccc3c2C[C@H]2C(=O)N(N)CC(=O)N21 | -5.11% |
| C=CCN(CC=C)C(=O)Nc1ccc(OCC)cc1 | 12.5% |
| O=S1(=O)N=C(N(CCO)/N=C/c2ccccc2F)c2ccccc21 | -7.2% |
| COCCCNC(NC(=O)c1ccc(OC)cc1)C(Cl)(Cl)Cl (stereo unspecified) | -1.44% |

From PubChem BioAssay AID2314 (National Center for Advancing Translational Sciences (NCATS), 2010)
